In PubChem BioAssay AID588849 (Broad Institute, 2011):
Measured potencies and affinities stand elsewhere.

Molecular target: CAAX prenyl protease 2 (Homo sapiens) (UniProt Q9Y256)
Experiment: inhibition of Ras-converting CAAX protease Rce1 – biochemical, yeast membranes, quenched-peptide fluorescence, cherry-pick, dose response (AID 588849)
Conditions: yeast membrane fractions expressing human Rce1, quenched-peptide fluorescence, 4 h; series mostly up to 10 µM; activity change, negative = inhibition: at the top concentration; call rule not given here

Chain of CAAX prenyl protease 2 (Homo sapiens) (Q9Y256 whole entry, looked up): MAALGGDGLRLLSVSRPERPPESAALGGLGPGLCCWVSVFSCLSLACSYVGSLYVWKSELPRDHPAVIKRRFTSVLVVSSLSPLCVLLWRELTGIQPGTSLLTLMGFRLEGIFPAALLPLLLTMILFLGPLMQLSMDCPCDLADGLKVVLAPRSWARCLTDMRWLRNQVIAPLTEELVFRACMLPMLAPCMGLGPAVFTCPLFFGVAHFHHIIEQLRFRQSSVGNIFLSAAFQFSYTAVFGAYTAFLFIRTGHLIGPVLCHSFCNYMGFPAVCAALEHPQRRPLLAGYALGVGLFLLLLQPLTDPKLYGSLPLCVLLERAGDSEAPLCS

Activity change, negative = inhibition, inactive:
O=C(Nc1cccc2ncccc12)c1cccnc1 -3.28%, Cc1ccc(C(=O)N/C(=C/c2ccco2)C(=O)Nc2cccc(C(=O)O)c2)cc1 4.83%, O=C(CN(C1CCCCC1)C1CCCCC1)N1CCc2ccccc2C1 -4.14%
